In PubChem BioAssay AID1053119 (Broad Institute, 2014):
Potency and affinity values are given separately. Inconclusive results are not listed. Values without a mark were called inactive.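 How the source made its calls: active means signal loss from cell killing with fitted potency at or below twice the top valid dose; inconclusive means flat drop of 30 to 70%, or unreliable curve fit; inactive means opposite direction, flat within 30%, or weaker potency.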

Test: viability loss in A549 lung cancer cells – cell-based, cherry-picks, 26 µM top dose, cytotoxicity control, dose response (AID 1053119);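 further: 0% = neutral control wells and -100% = 10 µM mitoxantrone wells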
Details: CellTiter-Glo ATP luminescence, 72 h; series mostly up to 26 µM; activity change, negative = cytotoxicity: at the top concentration

Q: For `NC(=O)C1=C[C@H](c2coc3ccccc3c2=O)C[C@H](OCCCCO)O1`, which “activity change, negative = cytotoxicity” value is on record?
A: 7.67%

Q: Which “activity change, negative = cytotoxicity” value does the source give for `CCOC(=O)c1nnn(-c2ccc(OC)cc2)c1N` here?
A: -2.2%

Q: For `CO[C@H]1CN(C)C(=O)c2cc(NC(=O)Nc3ccc(Cl)c(Cl)c3)ccc2OC[C@@H](C)NC[C@H]1C`, which “activity change, negative = cytotoxicity” value is on record?
A: -12.1%

Q: Which “activity change, negative = cytotoxicity” value does the source give for `COc1cccc(S(=O)(=O)N2CC[C@@H]3[C@H]2c2cc(-c4ccc(C#N)cc4)ccc2N[C@@H]3CO)c1` here?
A: -10.4% [at 23.5 µM]

Q: With `CCOC(=O)C1=C(C)Nc2nc3ccccc3n2C1c1ccncc1` (stereo not given) as the compound, how does the “activity change, negative = cytotoxicity” value read?
A: -8.08%

Q: Which “activity change, negative = cytotoxicity” value does the source give for `C[C@H]1CN([C@@H](C)CO)C(=O)c2cc(NC(=O)C3CCCCC3)ccc2O[C@H]1CN(C)Cc1ccc(-c2ccccc2)cc1` here?
A: -12.8%

Q: Which “activity change, negative = cytotoxicity” value does the source give for `C[C@@H]1CN([C@@H](C)CO)C(=O)c2cc(NC(=O)C3CCCCC3)ccc2O[C@@H]1CN(C)Cc1ccc(-c2ccccc2)cc1` here?
A: -4.93%

Q: For `O=C(CCNS(=O)(=O)c1cccc2nonc12)NC1CCCc2ccccc21` (stereo not given), which “activity change, negative = cytotoxicity” value is on record?
A: 10.4%

Q: With `Cc1ccc(S(=O)(=O)N2CC3(C)CN(S(=O)(=O)c4ccc(C)cc4)CC(C)(C2)C3=O)cc1` as the compound, how does the “activity change, negative = cytotoxicity” value read?
A: -4.34%

Q: Which “activity change, negative = cytotoxicity” value does the source give for `COCC(=O)Nc1ccc2c(c1)C(=O)N(C)[C@@H]1CC[C@@H](CC(=O)NCc3ccccc3Cl)O[C@@H]1CO2` here?
A: -6.21% [at 23.5 µM]

Q: With `Cc1oc2ccc(O)cc2c1C(=O)c1ccc(Br)cc1` as the compound, how does the “activity change, negative = cytotoxicity” value read?
A: -18.2%

Q: Which “activity change, negative = cytotoxicity” value does the source give for `Fc1cnc(N2CCN(c3ccccc3)CC2)nc1N1CCN(c2ccccc2)CC1` here?
A: 9.88%

Q: Which “activity change, negative = cytotoxicity” value does the source give for `OC(CNC1CCCc2ccccc21)COc1c(Cl)cccc1Cl` (stereo not given) here?
A: -13.4%

Q: For `CN(C)C(=O)c1ccc(-c2ccc3c(c2)[C@@H]2[C@@H](CCN2C(=O)c2ccc(F)cc2)[C@@H](CO)N3C)cc1`, which “activity change, negative = cytotoxicity” value is on record?
A: -30.3%

Q: Which “activity change, negative = cytotoxicity” value does the source give for `COc1ccc(CCNC(=O)C2CCN(Cc3nc(-c4ccccc4F)oc3C)CC2)cc1OC` here?
A: 13.1%

Q: For `N#Cc1ccc(-c2ccc3c(c2)[C@@H]2[C@@H](CCN2S(=O)(=O)c2cccc(F)c2)[C@H](CO)N3)cc1`, which “activity change, negative = cytotoxicity” value is on record?
A: -4.73%

Q: With `C[C@@H]1CN([C@@H](C)CO)C(=O)c2cc(-c3ccccc3)cnc2O[C@@H]1CN(C)C(=O)c1cccc(F)c1` as the compound, how does the “activity change, negative = cytotoxicity” value read?
A: -10.3%

Q: For `C[C@@H]1CN([C@H](C)CO)C(=O)c2cc(-c3ccccc3)cnc2O[C@@H]1CN(C)C(=O)c1cccc(F)c1`, which “activity change, negative = cytotoxicity” value is on record?
A: 1.57%

Q: Which “activity change, negative = cytotoxicity” value does the source give for `COc1ccc(-c2csc(CCn3nc(C)cc3C)n2)cc1OC` here?
A: -10.7%

Q: For `Cc1cccc(NC(=O)c2ccc(C3SCC(=O)N3CCc3ccccc3)cc2)c1` (stereo not given), which “activity change, negative = cytotoxicity” value is on record?
A: -0.187%

Q: Which “activity change, negative = cytotoxicity” value does the source give for `CCc1nc2c(OCCc3cccc(OC)c3)cccn2c1N(C)C(=O)c1ccc(C)cc1` here?
A: -7.35%

Q: For `Cc1cccc(NC(=O)Nc2ccc(S(=O)(=O)Nc3onc(C)c3C)cc2)c1`, which “activity change, negative = cytotoxicity” value is on record?
A: -6.98%

Q: With `CN(C)c1ccc(-c2ccnc3c2CC(C)(C(=O)NCC2CC2)O3)cc1` (stereo not given) as the compound, how does the “activity change, negative = cytotoxicity” value read?
A: -1%

Q: With `CCCCNC(=O)Nc1nc2ccc(CC)cc2s1` as the compound, how does the “activity change, negative = cytotoxicity” value read?
A: -1.95%

Q: With `C[C@@H]1CN([C@@H](C)CO)C(=O)c2cc(NC(=O)CCCN(C)C)ccc2O[C@@H]1CN(C)Cc1ccc(-c2ccccc2)cc1` as the compound, how does the “activity change, negative = cytotoxicity” value read?
A: -1.88% [at 23.5 µM]
